Source: PubChem
Tgondii IFNg: T. gondii growth inhibition under IFN-gamma. hit rate 3.8% among 69,000. activity change, negative = inhibition, % (test concentration not listed). Toxoplasma gondii growth in IFN-gamma-treated host cells; stronger effect = lower value; in the data active means activity change below about -70%, passing the limit was not always enough;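 further: host cells are HeLa cells infected with Toxoplasma gondii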
Starred values were filed as active, the others as inactive; ! = repeats disagree. Many of the other results were omitted from the sample, so hits are more common in it than they were.

Results for CCN(Cc1cccc(C(=O)Nc2cnn(C)c2)c1)Cc1nc(C)no1 ?
Tgondii IFNg: 6

How did Cc1cc(C2CCC2)nc(N(C)Cc2cccnc2)n1 do in these assays?
Tgondii IFNg: 7

What do the screens show for `CCCc1ncncc1C(=O)NCc1cc(F)cc2c(C)c(C)[nH]c12`?
Tgondii IFNg: -3

How did CCOC(=O)c1noc2nc(C)n(Cc3nc(-c4ccc(OC)cc4OC)oc3C)c(=O)c12 do in these assays?
Tgondii IFNg: 165

What do the screens show for `Cc1[nH]c2ccccc2c1C(=O)CSc1nc2ccccc2o1`?
Tgondii IFNg: -39

How did COc1ccc(C(=O)N2CCC3(CC2)Nc2ccc(Cl)cc2-n2cccc23)cc1 do in these assays?
Tgondii IFNg: 21

What do the screens show for `COC(=O)c1sccc1S(=O)(=O)Nc1ccc(Nc2ccccc2)cc1OC`?
Tgondii IFNg: -1

Results for COc1ccc(CCNC(=O)C2CCCN2S(=O)(=O)c2ccc(C)cc2)cc1 (stereo not given) ?
Tgondii IFNg: -8

How did CN1C[C@@H](N)C[C@H]1C(=O)NCCCn1ccnc1 do in these assays?
Tgondii IFNg: -49

What do the screens show for `COc1cccc(CNC(=O)Cn2ncc3c(N4CCC(C)CC4)ncnc32)c1`?
Tgondii IFNg: -100*

Results for Cc1ccsc1S(=O)(=O)N1CCOC2(CNCCOC2)C1 (stereo not given) ?
Tgondii IFNg: 7

What do the screens show for `COCCN1CCN(C(=O)[C@H]2CCCO2)Cc2cccnc21`?
Tgondii IFNg: 44

How did CCn1c(CNC(=O)C2CCC2)nc2c1CN(S(=O)(=O)c1ccc(C)cc1)CC2 do in these assays?
Tgondii IFNg: 90

How did COc1nccc(-c2c(-c3ccc(F)cc3)ncn2C2CCC(O)CC2)n1 (stereo not given) do in these assays?
Tgondii IFNg: -79*

Results for Cn1cc(C[C@@H]2[C@H](N3CCOCC3)CCN2c2ncccn2)cn1 ?
Tgondii IFNg: -47

What do the screens show for `Fc1ccc(C2Nc3ccc4ccccc4c3C3=C2CCCC3)cc1` (stereo not given)?
Tgondii IFNg: -105*

How did O=C(c1ccc[nH]1)N1CCCC2(COCCN(c3cccc(F)c3)C2)C1 (stereo not given) do in these assays?
Tgondii IFNg: 5

What do the screens show for `O=c1c2ccccc2oc2ccccc12`?
Tgondii IFNg: 15

Results for COc1ccccc1-c1nc(Cn2ccn3nc(-c4cccs4)cc3c2=O)c(C)o1 ?
Tgondii IFNg: 51

What do the screens show for `CNCC[C@H](Oc1cccc2ccccc12)c1cccs1`?
Tgondii IFNg: 19

What do the screens show for `Cc1cnccc1N1CCCN(c2cc(N(C)C)ncn2)CC1`?
Tgondii IFNg: -42

Results for O=C(CCCCCN1C(=O)c2cccc3cccc(c23)C1=O)NO ?
Tgondii IFNg: -84*

What do the screens show for `Cc1cc(COc2ccccc2)oc1C(=O)N(C)Cc1snnc1C`?
Tgondii IFNg: 157

What do the screens show for `COc1ccc(C(=O)N2CCC(c3cc(-c4cccc(F)c4)n(C)n3)CC2)cc1`?
Tgondii IFNg: -7

How did Cc1nccn1-c1cccc(C2CCN(C(=O)c3ccc(F)cc3)CC2)n1 do in these assays?
Tgondii IFNg: 7

How did Cc1cccc(-c2nnc(-c3nc(NC(C)c4ccccc4)c4ccccc4n3)o2)c1 (stereo not given) do in these assays?
Tgondii IFNg: -94*

What do the screens show for `COc1ccc(-c2nc(C)c(CCNC(=O)C(=O)Nc3ccccc3F)s2)cc1OC`?
Tgondii IFNg: 65

What do the screens show for `Fc1ccc(CSc2nnnn2-c2ccc3c(c2)OCO3)c(Cl)c1`?
Tgondii IFNg: -72*

How did Cc1ccc(-c2noc(-c3nnn(Cc4nc(-c5cccc(C)c5)oc4C)c3C)n2)cc1 do in these assays?
Tgondii IFNg: 1

Results for Cc1ccc(F)cc1CC(=O)N(C)CCc1scnc1C ?
Tgondii IFNg: 22

What do the screens show for `O=C(CCc1ccccc1)N1CCCC(c2nnc(-c3ccccn3)o2)C1` (stereo not given)?
Tgondii IFNg: 30

Results for c1ccc2sc(CCc3nc4ccccc4s3)nc2c1 ?
Tgondii IFNg: 324

How did O=C(Nc1ccc(OC(F)(F)F)cc1)OCc1ccc(C#Cc2ccccc2)s1 do in these assays?
Tgondii IFNg: -83*

Results for COc1ccccc1OCC(=O)O ?
Tgondii IFNg: 25

What do the screens show for `CCc1nn2c(C)c(C(=O)Nc3ccccc3OC)nnc2c1-c1ccc(F)cc1`?
Tgondii IFNg: 48

Results for CC(C)OCCCNC(=O)c1nc(-c2ccc(Cl)cc2)n2c1CCCCC2 ?
Tgondii IFNg: -47

What do the screens show for `CCOc1cc2ncc(C#N)c(Nc3ccc(OCc4ccccn4)c(Cl)c3)c2cc1NC(=O)/C=C/CN(C)C`?
Tgondii IFNg: -81*

How did CCCCCN=c1ccn(Cc2ccccc2)c2ccccc12 do in these assays?
Tgondii IFNg: 0

What do the screens show for `CCOc1ccccc1CN(CC)Cc1cc(=O)n2c3c(cccc13)CCC2`?
Tgondii IFNg: -67

What do the screens show for `COc1ccc(-c2c(C)c3ccc(OCC(C)=O)cc3oc2=O)cc1`?
Tgondii IFNg: 202

How did COc1ccc(CN(C)C[C@@H]2OCCCC[C@@H](C)Oc3ccc(NC(=O)C4CCCCC4)cc3C(=O)N([C@@H](C)CO)C[C@H]2C)cc1 do in these assays?
Tgondii IFNg: -3

Results for CCOc1ccc(NC(=O)Cn2c(=O)cc(-c3nc(C)no3)c3ccccc32)cc1 ?
Tgondii IFNg: 21

How did c1ccc(-c2nnc(-c3ccccn3)nc2-c2ccccc2)cc1 do in these assays?
Tgondii IFNg: -103*

Results for CC(=O)N1CCC(Cn2ccnc2-c2cc3ccccc3s2)CC1 ?
Tgondii IFNg: -47

How did O=C(NCc1ccc(S(=O)(=O)N2CCCC2)cc1)c1ccc(-n2cccn2)nc1 do in these assays?
Tgondii IFNg: -17

What do the screens show for `COc1ccc2[nH]c3c(c2c1)CCNC3C1CC=C(C)CC1` (stereo not given)?
Tgondii IFNg: -84*

What do the screens show for `CN(Cc1ccc(-n2cccn2)cc1)Cc1ccc(-c2ccn[nH]2)o1`?
Tgondii IFNg: -29

Results for O=C(c1cccs1)N1N=C(c2ccc(Cl)cc2)CC1(O)C(F)(F)F (stereo not given) ?
Tgondii IFNg: -97*

Results for Cc1oc2ccccc2c1CC(=O)Nc1ccc(OC(F)(F)F)cc1 ?
Tgondii IFNg: -56

What do the screens show for `Cc1cnn(Cc2nc(-c3ccc(NC(=O)c4ccc(F)cc4)cc3)oc2C)c1`?
Tgondii IFNg: -82*

How did NC(=O)c1cc(SC(F)(F)F)cc(SC(F)(F)F)c1 do in these assays?
Tgondii IFNg: -27

What do the screens show for `CC(C)CCN1C2(CCN(C(=O)Cc3cccnc3)C2)c2ccccc2S1(=O)=O` (stereo not given)?
Tgondii IFNg: -8

What do the screens show for `Clc1ccc(-c2nc(NCc3ccc4c(c3)OCO4)ncc2-c2ncc[nH]2)cc1`?
Tgondii IFNg: -106*

What do the screens show for `CCNC(=O)c1ccc(-n2cccn2)c(C#Cc2cccnc2)c1`?
Tgondii IFNg: 13

What do the screens show for `Clc1cc(Cl)cc(N=c2ssnc2-c2ccccc2Cl)c1`?
Tgondii IFNg: -90*

Results for CN1CCN(CCC=C2c3ccccc3Sc3ccc(S(=O)(=O)N(C)C)cc32)CC1 ?
Tgondii IFNg: 78

Results for COCc1[nH]n2c(=O)cc(C(C)n3ccnc3C(C)C)nc2c1-c1ccccc1 (stereo not given) ?
Tgondii IFNg: -6

Results for Cc1ccc(CNC(=O)Cn2ncc3c(N4CCC(C)CC4)ncnc32)cc1 ?
Tgondii IFNg: -94*

What do the screens show for `Cc1ccc(CN2CCc3nc(N4CCOCC4)nc(NC(C)C)c3C2)s1`?
Tgondii IFNg: -98*

How did Cc1nsc(NC(=O)NC2CCN(Cc3ccccc3Cl)CC2)n1 do in these assays?
Tgondii IFNg: -6
